Experimental data as given in PubChem BioAssay (NCATS).
Inconclusive results are not listed. The source made the active and inactive calls. The call rests on the fitted dose curve; in most records, active means well fitted inhibition curve with a large enough effect; inconclusive means small, poorly fitted or top-dose-only effect; inactive means flat fitted curve, though single readings scatter.

Experiments:
Assay in all cases: qHTS profiling for inhibitors of Plasmodium falciparum proliferation (AID 504749); further: nearly all actives have a fitted effect of over 60% in size
Conditions in all cases: P. falciparum in erythrocytes, SYBR Green DNA, 72 h; series mostly up to 28.7 µM
CP291 = test system: CP291
Method in brief: (§1)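 P. falciparum-infected erythrocytes (0.3% parasitemia, 2.5% hematocrit) incubated with compound 72 h at 37 C, 5% CO2. Parasite DNA detected by SYBR Green after lysis, overnight at room temperature; normalised to 0.29 uM artemisinin and DMSO.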

CP315 = test system: CP315
Method in brief: as §1

CP325 = test system: CP325
Method in brief: as §1

CP329 = test system: CP329
Method in brief: as §1

DIV14 = test system: DIV14
Method in brief: as §1

CP286 = test system: CP286
Method in brief: as §1

CP335 = test system: CP335
Method in brief: as §1

DFO2036 = test system: DFO2036
Method in brief: as §1

CP297 = test system: CP297
Method in brief: as §1

CP305 = test system: CP305
Method in brief: as §1

Measured: Potency
Potency means the concentration at half of the fitted maximal effect.

c1ccc(CN(CC2=NCCN2)c2ccccc2)cc1
inactive: CP291 | CP315 | CP325 | CP329
active: DIV14 6.75 µM

CCN(CC)CCNC(=O)c1c(C)[nH]c(/C=C2\C(=O)Nc3ccc(F)cc32)c1C
active: CP286 11.2 µM | CP315 10.7 µM | CP329 12 µM | CP335 12 µM | DFO2036 8.91 µM | DIV14 4.78 µM

O=C1c2c(O)cccc2Cc2cccc(O)c21
not listed: CP291
inactive: all other assays above

CCN(CC)CCNC(C(=O)OCCC(C)C)c1ccccc1 (configuration not stated)
active: DIV14 4.26 µM
inactive: CP315

C#CCN(C)Cc1ccccc1
not listed: CP297
inactive: all other assays above

NC(=O)N/N=C/c1ccc([N+](=O)[O-])o1
inactive: CP315 | CP329

Cc1c(O)cccc1C(=O)N[C@@H](CSc1ccccc1)[C@H](O)CN1C[C@H]2CCCC[C@H]2C[C@H]1C(=O)NC(C)(C)C
inactive: CP305 | CP329
active: DIV14 16.9 µM

CC(C)(C)C(=O)C(Oc1ccc(Cl)cc1)n1ccnc1 (configuration not stated)
inactive: CP329
active: CP297 16.9 µM | DFO2036 12.6 µM | DIV14 13.5 µM

O=c1cc[nH]c(=S)[nH]1
not listed: CP297
inactive: all other assays above

NCC(=O)CCC(=O)O
not listed: CP335 | CP297
inactive: all other assays above
